# Reference: PubChem BioAssay (EPA / NIEHS)
# Records with an inconclusive call do not appear. Activity calls are given as the source filed them. The calls were made as follows, unless noted: active = hit-call score of the fitted dose curve at least 0.9, where 1 is the maximum; inactive = score below 0.9.
# What was measured:
# [1] = ATG_NFI_CIS: Attagene CIS-FACTORIAL HepG2 Assay for human Nuclear Factor I (NFI) (AID 2282989); settings: HepG2 cis-regulatory reporter, NFI response element transcription; actives raise or lower the signal
# Outline: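 HepG2 cells transiently transfected with cis-element-driven multiplexed reporter transcription units, dosed for 24 h. Reporter mRNA quantified by RT-PCR, fluorescent labelling, HpaI digestion and capillary electrophoresis; bidirectional fit versus DMSO baseline.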
# [2] = target: Myc proto-oncogene protein (Homo sapiens) (UniProt P01106); assay: ATG_Myc_CIS: Attagene CIS-FACTORIAL HepG2 Assay for human Myelocytomatosis (Myc) Proto-Oncogene Transcription Factor (AID 2282990); settings: HepG2, Attagene cis-reporter transcription factor activity; actives raise or lower the signal
# Outline: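 HepG2 cells transiently transfected with multiple cis-promoter-driven reporter transcription units, so endogenous TF activity is read. After 24 h compound exposure, reporter mRNA was quantified by RT-PCR, 6-FAM labelling, HpaI digestion and capillary electrophoresis; bidirectional fit versus DMSO.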
# [3] = ATG_NF_kB_CIS: Attagene CIS-FACTORIAL HepG2 Assay for human Nuclear Factor Kappa B (NF-kB) (AID 2282991); settings: HepG2 Attagene cis-factorial NF-kB reporter mRNA; actives raise or lower the signal
# Outline: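 HepG2 cells transiently transfected with multiplexed cis-element reporter units measuring endogenous transcription factor activity; reporter mRNA read 24 h after dosing by RT-PCR, fluorescent labelling, HpaI digestion and capillary electrophoresis. Bidirectional fit against DMSO baseline.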
# [4] = ATG_NRF2_ARE_CIS: Attagene CIS-FACTORIAL HepG2 Assay for human Nuclear Factor Erythroid 2 Related Factor 2 (NFR2) response to Antioxidant Response Elements (ARE) (AID 2282992); settings: HepG2 Attagene ARE/NRF2 reporter, transcription factor activity; actives raise or lower the signal
# Outline: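 Transient MRTU transfection of HepG2; 24 h compound exposure; TriZol RNA, RT with oligo(dT), PCR, 6-FAM primer extension, HpaI cut, CE. Bidirectional fit vs DMSO.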
# [5] = ATG_Oct_MLP_CIS: Attagene CIS-FACTORIAL HepG2 Assay for human Octamer-Binding Transcription Factor (Oct) (AID 2282993); settings: HepG2 Attagene cis-factorial Oct reporter, mRNA; actives raise or lower the signal
# Outline: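 HepG2 cells transiently transfected with cis-promoter-driven multiplexed reporter transcription units, dosed for 24 h. Reporter mRNA quantified by RT-PCR, fluorescent labelling, HpaI digestion and capillary electrophoresis; bidirectional fits versus DMSO baseline.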
# [6] = target: Cellular tumor antigen p53 (Homo sapiens) (UniProt P04637); assay: ATG_p53_CIS: Attagene CIS-FACTORIAL HepG2 Assay for human p53 Transcription Factor (AID 2282994); settings: HepG2 p53 cis-element reporter, Attagene mRNA; actives raise or lower the signal
# Outline: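 HepG2, transient MRTU transfection (cis promoter elements, endogenous TFs); 24 h dosing; RNA isolation, RT-PCR, 6-FAM primer extension, HpaI digest, CE fluorescence; bidirectional fit vs DMSO.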
# [7] = target: human Peroxisome Proliferator-activated Receptor delta (PPARd), PPARD (gene 5467) (UniProt Q03181); assay: ATG_PPARd_TRANS: Attagene TRANS-FACTORIAL HepG2 Assay for human Peroxisome Proliferator-activated Receptor delta (PPARd) (AID 2283002; active = hit-call score of the fitted dose curve at least 0.9, where 1 is the maximum)
# Outline: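 HepG2 cells transiently transfected with multiplexed GAL4-UAS reporter units and exogenous chimeric NR-Gal4 proteins; 24 h compound exposure. Reporter mRNA measured by RT-PCR, 6-FAM labelling, HpaI digestion and capillary electrophoresis; gain of signal versus DMSO.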
# [8] = target: Peroxisome proliferator-activated receptor gamma (Homo sapiens) (UniProt P37231); assay: ATG_PPARg_TRANS: Attagene TRANS-FACTORIAL HepG2 Assay for human Peroxisome Proliferator-activated Receptor-gamma (PPARg) (AID 2283007; active = hit-call score of the fitted dose curve at least 0.9, where 1 is the maximum)
# Outline: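 HepG2 cells transiently transfected with multiplexed GAL4-UAS reporter units and exogenous chimeric NR-Gal4 proteins; reporter mRNA quantified after 24 h compound exposure by RT-PCR, fluorescent labelling, HpaI digestion and capillary electrophoresis; gain-of-signal fitted versus DMSO baseline.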
# [9] = target: Nuclear receptor subfamily 1 group I member 2 (Homo sapiens) (UniProt O75469); assay: ATG_PXR_TRANS: Attagene TRANS-FACTORIAL HepG2 Assay for human Pregnane X Receptor (PXR) (AID 2283008; active = hit-call score of the fitted dose curve at least 0.9, where 1 is the maximum)
# Outline: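 Read-out is fluorescence of labelled reporter cDNA fragments separated by capillary electrophoresis after RT-PCR and HpaI digestion. Source: HepG2 cells carrying PXR-GAL4/UAS reporter constructs, treated 24 h; activity fitted upward relative to DMSO.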
# [10] = BSK_3C_TissueFactor: BioMAP Diversity Plus: 3C Assay for Tissue Factor Biomarker Activity (AID 2282997); settings: BioMAP 3C HUVEC, tissue factor biomarker readout; actives raise or lower the signal
# Outline: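 Values derive from bidirectional curve fitting against DMSO of Tissue Factor ELISA signals, taken 24 h after dosing primary human umbilical vein endothelial cells.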
# [11] = BSK_3C_uPAR: BioMAP Diversity Plus: 3C Assay for Urokinase-type plasminogen activator receptor (uPAR) Biomarker Activity (AID 2282998); settings: BioMAP 3C HUVEC, uPAR biomarker ELISA; actives raise or lower the signal
# Outline: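 Human umbilical vein endothelial primary cells were exposed to test chemical for 24 h. Cell-surface uPAR was then quantified by ELISA, and responses were fitted bidirectionally against DMSO as negative control and baseline.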
# [12] = BSK_3C_VCAM1: BioMAP Diversity Plus: 3C Assay for Vascular cell adhesion molecule 1 (VCAM1) Biomarker Activity (AID 2282999); settings: BioMAP 3C HUVEC, VCAM1 ELISA, cytokine-stimulated; actives raise or lower the signal
# Outline: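 Human umbilical vein endothelial cells were dosed with compound for 24 h, after which cell-surface VCAM-1 was quantified by ELISA. Bidirectional curve fitting used DMSO as negative control and activity baseline.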
# [13] = BSK_4H_Eotaxin3: BioMAP Diversity Plus: 4H Assay for Eotaxin 3 Biomarker Activity (AID 2283000); settings: primary human endothelial cells (HUVEC); actives raise or lower the signal;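 also: CCL26 protein level quantified by ELISA in parallel with SRB cytotoxicity check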
# Outline: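 Endothelial primary cells (human umbilical vein) exposed to compound for 24 h. ELISA detection of Eotaxin-3.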
# [14] = target: human Peroxisome Proliferator-activated Receptor alpha (PPARa), PPARA (gene 5465) (UniProt Q07869); assay: ATG_PPARa_TRANS: Attagene TRANS-FACTORIAL HepG2 Assay for human Peroxisome Proliferator-activated Receptor alpha (PPARa) (AID 2283001; active = hit-call score of the fitted dose curve at least 0.9, where 1 is the maximum)
# Outline: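 Gain-of-signal endpoint: reporter mRNA induction relative to DMSO, detected by fluorescent RT-PCR and capillary electrophoresis. HepG2 cells transiently carried GAL4-UAS-driven reporter units plus NR-Gal4 fusion; exposure lasted 24 h.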
# [15] = target: Retinoic acid receptor alpha (Homo sapiens) (UniProt P10276); assay: ATG_RARa_TRANS: Attagene TRANS-FACTORIAL HepG2 Assay for human Retinoic Acid Receptor alpha (RARa) (AID 2283005; active = hit-call score of the fitted dose curve at least 0.9, where 1 is the maximum)
# Outline: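 HepG2 cells transiently transfected with multiple reporter units expressing chimeric RARα-GAL4 fusion, with GAL4-UAS-driven reporters. After 24 h compound exposure, reporter mRNA induction quantified by RT-PCR and capillary electrophoresis with fluorescent labeling; gain-of-signal fitted relative to DMSO control.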
# [16] = BSK_3C_Proliferation: Cell Proliferation Assessment in the BioMAP Diversity Plus: 3C Assay (AID 2283006); settings: primary human endothelial cells (HUVEC)
# Outline: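 Read-out is total protein by SRB absorbance at 560 nm, taken as a proxy for relative cell number. Primary human umbilical vein endothelium cultured below confluence was dosed for 48 h, TCA-fixed and SRB-stained; curves were fitted bidirectionally versus DMSO.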
# [17] = target: human Retinoic Acid Receptor gamma (RARg), RARG (gene 5916) (UniProt P13631); assay: ATG_RARg_TRANS: Attagene TRANS-FACTORIAL HepG2 Assay for human Retinoic Acid Receptor gamma (RARg) (AID 2283009; active = hit-call score of the fitted dose curve at least 0.9, where 1 is the maximum)
# Outline: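 Transient transfection of HepG2 with multi-reporter constructs, then 24 h chemical treatment. Total RNA isolated, reverse-transcribed, PCR-amplified, fluorescently labelled and resolved by capillary electrophoresis; activity scored as mRNA induction versus DMSO.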
# [18] = target: human Retinoic Acid Receptor beta (RARb), RARB (gene 5915) (UniProt P10826); assay: ATG_RARb_TRANS: Attagene TRANS-FACTORIAL HepG2 Assay for human Retinoic Acid Receptor beta (AID 2283004; active = hit-call score of the fitted dose curve at least 0.9, where 1 is the maximum)
# Outline: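 HepG2, transient MRTU transfection, NR–Gal4 chimera, 24 h treatment; RT-PCR plus CE fluorescence detection of reporter mRNA; gain of signal vs DMSO.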
# Sequence of Cellular tumor antigen p53 (Homo sapiens) (P04637 whole entry, looked up): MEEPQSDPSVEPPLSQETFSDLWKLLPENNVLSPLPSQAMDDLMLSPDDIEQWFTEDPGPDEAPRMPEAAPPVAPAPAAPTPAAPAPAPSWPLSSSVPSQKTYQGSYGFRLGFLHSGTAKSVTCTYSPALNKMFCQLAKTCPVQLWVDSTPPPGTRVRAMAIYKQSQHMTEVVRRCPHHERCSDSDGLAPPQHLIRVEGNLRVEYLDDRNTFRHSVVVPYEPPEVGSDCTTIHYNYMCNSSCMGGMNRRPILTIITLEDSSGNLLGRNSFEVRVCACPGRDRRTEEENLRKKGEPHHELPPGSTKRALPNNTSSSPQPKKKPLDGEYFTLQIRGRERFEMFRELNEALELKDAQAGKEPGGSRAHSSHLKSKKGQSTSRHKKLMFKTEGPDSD
# Sequence of Nuclear receptor subfamily 1 group I member 2 (Homo sapiens) (O75469 whole entry, looked up, the tested form may be a part): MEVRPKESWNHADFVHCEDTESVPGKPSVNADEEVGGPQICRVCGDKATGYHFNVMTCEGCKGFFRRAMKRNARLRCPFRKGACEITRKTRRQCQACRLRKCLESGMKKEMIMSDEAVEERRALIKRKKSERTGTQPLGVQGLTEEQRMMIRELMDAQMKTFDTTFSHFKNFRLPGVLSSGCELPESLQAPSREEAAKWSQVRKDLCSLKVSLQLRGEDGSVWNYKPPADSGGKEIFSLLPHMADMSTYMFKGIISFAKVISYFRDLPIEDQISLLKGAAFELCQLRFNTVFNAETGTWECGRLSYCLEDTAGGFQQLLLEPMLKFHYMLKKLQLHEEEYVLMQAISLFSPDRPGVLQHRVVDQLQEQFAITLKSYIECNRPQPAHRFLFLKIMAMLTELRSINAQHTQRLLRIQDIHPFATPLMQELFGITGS
# Sequence of human Peroxisome Proliferator-activated Receptor delta (PPARd), PPARD (gene 5467) (Q03181 whole entry, looked up, the tested form may be a part): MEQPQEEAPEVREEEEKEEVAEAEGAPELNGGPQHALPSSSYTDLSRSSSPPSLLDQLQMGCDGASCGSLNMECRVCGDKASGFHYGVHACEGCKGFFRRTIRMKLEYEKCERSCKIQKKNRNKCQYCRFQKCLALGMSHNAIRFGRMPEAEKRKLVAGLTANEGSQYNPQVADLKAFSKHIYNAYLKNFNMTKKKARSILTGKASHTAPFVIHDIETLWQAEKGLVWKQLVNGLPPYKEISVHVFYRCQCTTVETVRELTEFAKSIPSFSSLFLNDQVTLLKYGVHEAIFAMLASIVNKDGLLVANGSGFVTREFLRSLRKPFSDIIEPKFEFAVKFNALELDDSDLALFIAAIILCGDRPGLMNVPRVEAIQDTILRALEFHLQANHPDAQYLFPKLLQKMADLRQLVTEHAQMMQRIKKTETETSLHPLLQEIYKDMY
# Sequence of Myc proto-oncogene protein (Homo sapiens) (P01106 whole entry, looked up): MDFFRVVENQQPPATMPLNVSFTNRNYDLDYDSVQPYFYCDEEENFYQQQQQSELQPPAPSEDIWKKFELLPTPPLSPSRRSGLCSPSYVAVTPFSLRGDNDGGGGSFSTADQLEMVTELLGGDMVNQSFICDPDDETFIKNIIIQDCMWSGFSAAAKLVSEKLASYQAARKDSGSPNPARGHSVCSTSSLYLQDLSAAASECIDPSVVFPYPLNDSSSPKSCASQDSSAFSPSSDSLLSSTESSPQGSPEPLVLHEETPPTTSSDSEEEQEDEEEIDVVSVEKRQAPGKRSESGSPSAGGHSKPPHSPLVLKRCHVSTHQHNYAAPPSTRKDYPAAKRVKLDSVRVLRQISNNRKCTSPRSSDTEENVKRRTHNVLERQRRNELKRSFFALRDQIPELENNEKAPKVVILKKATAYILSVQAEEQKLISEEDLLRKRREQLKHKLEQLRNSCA
# Sequence of human Peroxisome Proliferator-activated Receptor alpha (PPARa), PPARA (gene 5465) (Q07869 whole entry, looked up, the tested form may be a part): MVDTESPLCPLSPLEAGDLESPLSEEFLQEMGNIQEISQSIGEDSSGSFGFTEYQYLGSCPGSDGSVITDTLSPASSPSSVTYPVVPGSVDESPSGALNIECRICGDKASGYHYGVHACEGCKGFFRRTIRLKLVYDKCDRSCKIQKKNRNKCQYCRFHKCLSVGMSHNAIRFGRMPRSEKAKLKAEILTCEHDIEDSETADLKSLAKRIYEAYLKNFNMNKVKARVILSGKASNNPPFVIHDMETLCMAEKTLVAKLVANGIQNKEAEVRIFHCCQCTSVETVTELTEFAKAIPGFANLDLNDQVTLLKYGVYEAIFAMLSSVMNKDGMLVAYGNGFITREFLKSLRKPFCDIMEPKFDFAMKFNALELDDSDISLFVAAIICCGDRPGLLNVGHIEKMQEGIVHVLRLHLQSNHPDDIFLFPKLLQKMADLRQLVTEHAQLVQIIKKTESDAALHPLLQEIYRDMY
# Sequence of human Retinoic Acid Receptor gamma (RARg), RARG (gene 5916) (P13631 whole entry, looked up): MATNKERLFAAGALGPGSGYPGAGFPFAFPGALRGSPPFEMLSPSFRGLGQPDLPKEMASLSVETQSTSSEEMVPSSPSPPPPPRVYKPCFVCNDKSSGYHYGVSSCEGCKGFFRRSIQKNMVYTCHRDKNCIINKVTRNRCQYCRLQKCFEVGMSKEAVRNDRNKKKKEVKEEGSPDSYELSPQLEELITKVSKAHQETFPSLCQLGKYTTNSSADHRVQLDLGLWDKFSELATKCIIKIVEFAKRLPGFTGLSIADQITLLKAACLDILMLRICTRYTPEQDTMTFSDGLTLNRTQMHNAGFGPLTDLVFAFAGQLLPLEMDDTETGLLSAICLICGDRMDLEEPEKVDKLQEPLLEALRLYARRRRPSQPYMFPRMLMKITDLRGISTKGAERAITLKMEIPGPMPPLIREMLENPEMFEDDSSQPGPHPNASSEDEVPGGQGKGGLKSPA
# Sequence of Retinoic acid receptor alpha (Homo sapiens) (P10276 whole entry, looked up, the tested form may be a part): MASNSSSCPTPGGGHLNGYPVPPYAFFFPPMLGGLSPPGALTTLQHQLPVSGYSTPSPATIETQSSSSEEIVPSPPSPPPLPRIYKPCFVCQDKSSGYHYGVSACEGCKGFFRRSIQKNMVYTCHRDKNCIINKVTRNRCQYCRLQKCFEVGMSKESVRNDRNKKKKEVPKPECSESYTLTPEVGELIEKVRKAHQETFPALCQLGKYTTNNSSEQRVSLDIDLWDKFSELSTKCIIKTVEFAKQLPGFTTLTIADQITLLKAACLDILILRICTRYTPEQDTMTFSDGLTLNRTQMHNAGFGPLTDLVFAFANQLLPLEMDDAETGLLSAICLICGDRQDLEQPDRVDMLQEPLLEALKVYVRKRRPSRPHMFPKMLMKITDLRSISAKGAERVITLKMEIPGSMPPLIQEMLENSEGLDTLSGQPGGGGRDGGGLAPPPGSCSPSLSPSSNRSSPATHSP
# Sequence of human Retinoic Acid Receptor beta (RARb), RARB (gene 5915) (P10826 whole entry, looked up, the tested form may be a part): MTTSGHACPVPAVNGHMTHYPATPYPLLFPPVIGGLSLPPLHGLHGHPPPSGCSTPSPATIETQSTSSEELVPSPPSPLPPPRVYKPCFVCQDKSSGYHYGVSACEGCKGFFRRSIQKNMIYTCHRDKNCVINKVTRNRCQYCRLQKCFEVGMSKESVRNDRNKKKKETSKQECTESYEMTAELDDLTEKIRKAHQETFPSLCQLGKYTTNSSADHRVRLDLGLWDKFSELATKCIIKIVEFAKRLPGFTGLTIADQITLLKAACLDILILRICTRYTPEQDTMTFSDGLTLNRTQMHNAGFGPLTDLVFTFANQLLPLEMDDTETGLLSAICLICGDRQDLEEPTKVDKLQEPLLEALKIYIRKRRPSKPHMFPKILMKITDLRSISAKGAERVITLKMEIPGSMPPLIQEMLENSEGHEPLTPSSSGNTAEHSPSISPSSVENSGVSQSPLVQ
# Sequence of Peroxisome proliferator-activated receptor gamma (Homo sapiens) (P37231 whole entry, looked up, the tested form may be a part): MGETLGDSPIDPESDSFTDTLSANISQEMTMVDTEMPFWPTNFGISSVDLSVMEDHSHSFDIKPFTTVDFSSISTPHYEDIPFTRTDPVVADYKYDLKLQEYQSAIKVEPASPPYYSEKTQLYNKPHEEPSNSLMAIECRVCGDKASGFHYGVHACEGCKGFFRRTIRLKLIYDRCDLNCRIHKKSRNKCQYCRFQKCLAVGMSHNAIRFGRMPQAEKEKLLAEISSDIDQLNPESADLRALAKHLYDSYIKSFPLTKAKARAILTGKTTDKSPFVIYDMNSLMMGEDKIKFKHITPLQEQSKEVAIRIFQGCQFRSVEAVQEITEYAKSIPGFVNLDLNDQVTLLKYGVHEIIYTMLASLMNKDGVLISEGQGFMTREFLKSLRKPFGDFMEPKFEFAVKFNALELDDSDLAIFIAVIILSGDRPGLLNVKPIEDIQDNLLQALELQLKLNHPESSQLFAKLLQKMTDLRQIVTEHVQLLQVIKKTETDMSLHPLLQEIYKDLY
SMILES,outcome [1],outcome [2],outcome [3],outcome [4],outcome [5],outcome [6],outcome [7],outcome [8],AC50 [9],outcome [10],outcome [11],outcome [12],outcome [13],outcome [14],outcome [15],outcome [16],outcome [17],outcome [9],outcome [18]
CC(C=O)c1ccccc1 (stereo not given),inactive,inactive,inactive,inactive,inactive,inactive,inactive,inactive,5.82 µM (active),,,,,,,,,,
CC(Cl)COP(=O)(OCC(C)Cl)OCC(C)Cl (stereo not given),inactive,,inactive,inactive,inactive,inactive,inactive,,1.37 µM (active),inactive,inactive,inactive,inactive,inactive,inactive,inactive,inactive,,
COC(=O)CC(C)CCC=C(C)C (stereo not given),inactive,inactive,,inactive,inactive,inactive,,,,,,,,inactive,,,,inactive,
CC(C)=NNC(N)=S,inactive,inactive,inactive,inactive,inactive,inactive,inactive,,,,,,,,,,,inactive,inactive
